According to PubChem BioAssay AID1159580 (chemical genetic matrix, 2015):
Where “and” joins values, the source holds several entries; their conditions need not be identical. Identical values can stand only once. Among all 5,500 compounds or so, about 2,000 (36%) were called active. Roughly 18% stayed inconclusive and do not appear here. Rule as the data show it: active = normalized growth mostly below about 0.91 (no sharp cut-off); inconclusive = no clear call, values can overlap the other calls; inactive = mostly above about 0.92. This is one part of the list.

Assay: chemical genetic growth profiling, strain panel (AID 1159580);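 also: tested at 20 µM; growth read once vehicle control cultures reached saturation at 30 °C; 1 = growth at the plate median or of vehicle wells; lower values mean less growth of the strain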
Settings: S. cerevisiae deletion strains, growth OD

Measured: normalized growth

O=C(O)C1CCCNC1 (stereo not given)
inactive: locus YAL013W, strain DEP1, stronger effect = lower value 1 | locus YAL021C, strain ccr4, stronger effect = lower value 1.01 | locus YAL026C, strain drs2, stronger effect = lower value 1.02 | locus YAL030W, strain snc1, stronger effect = lower value 1.02 | locus YAL040C, strain CLN3, stronger effect = lower value 1 | locus YBL061C, strain skt5, stronger effect = lower value 1.02 | locus YBR009C, strain hhf1, stronger effect = lower value 1.01 | locus YBR021W, strain FUR4, stronger effect = lower value 0.999 | locus YBR023C, strain chs3, stronger effect = lower value 1.01 | locus YBR171W, strain sec66, stronger effect = lower value 1.03 | locus YBR229C, strain ROT2, stronger effect = lower value 1.01 | locus YBR231C, strain swc5, stronger effect = lower value 1.01 | locus YBR279W, strain paf1, stronger effect = lower value 1.01 | locus YCL011C, strain gbp2, stronger effect = lower value 1.01 | locus YCL016C, strain dcc1, stronger effect = lower value 1.01 | locus YCL029C, strain bik1, stronger effect = lower value 1.04 | locus YCL061C, strain MRC1 (second series), stronger effect = lower value 1 | locus YCL061C, strain MRC1, stronger effect = lower value 1.02 | locus YCL069W, strain vba3, stronger effect = lower value 1.02 | locus YCR088W, strain abp1, stronger effect = lower value 1.02 | locus YDL005C, strain med2, stronger effect = lower value 1.02 | locus YDL035C, strain GPR1, stronger effect = lower value 1.01 | locus YDL040C, strain nat1, stronger effect = lower value 1.02 | locus YDL074C, strain BRE1, stronger effect = lower value 1.03 | locus YDL101C, strain DUN1, stronger effect = lower value 1.01 | locus YDL134C, strain PPH21, stronger effect = lower value 1.01 | locus YDL185W, strain tfp1, stronger effect = lower value 1.01 | locus YDL192W, strain arf1, stronger effect = lower value 1.03 | locus YDR001C, strain nth1, stronger effect = lower value 1.02 | locus YDR069C, strain doa4, stronger effect = lower value 1.02 | locus YDR101C, strain arx1, stronger effect = lower value 1.02 | locus YDR137W, strain rgp1, stronger effect = lower value 1.02 | locus YDR150W, strain NUM1, stronger effect = lower value 1.01 | locus YDR159W, strain sac3, stronger effect = lower value 1.02 | locus YDR162C, strain NBP2, stronger effect = lower value 1.01 | locus YDR195W, strain ref2 0.991 | locus YDR297W, strain sur2, stronger effect = lower value 1.02 | locus YDR318W, strain mcm21, stronger effect = lower value 1.03 | locus YDR334W, strain swr1, stronger effect = lower value 1.02 | locus YDR335W, strain msn5, stronger effect = lower value 1.02 | locus YDR388W, stronger effect = lower value 1.02 | locus YDR392W, strain spt3, stronger effect = lower value 1.03 | locus YDR502C, strain sam2, stronger effect = lower value 1.01 | locus YEL003W, strain gim4, stronger effect = lower value 1.03 | locus YEL037C, strain rad23, stronger effect = lower value 1.02 | locus YEL061C, strain CIN8 (second series), stronger effect = lower value 1.02 | locus YEL061C, strain CIN8, stronger effect = lower value 1.01 | locus YER002W, strain NOP16, stronger effect = lower value 1.02 | locus YER015W, strain faa2, stronger effect = lower value 1.02 | locus YER016W, strain bim1, stronger effect = lower value 1.01 | locus YER110C, stronger effect = lower value 1.02 | locus YER111C, strain swi4, stronger effect = lower value 1.02 | locus YER155C, strain BEM2 (second series), stronger effect = lower value 1.02 | locus YER155C, strain BEM2, stronger effect = lower value 1 | locus YER167W, strain BCK2, stronger effect = lower value 1.02 | locus YFR010W, strain ubp6, stronger effect = lower value 1.02 | locus YGL078C, strain dbp3, stronger effect = lower value 1.02 | locus YGL086W, strain mad1, stronger effect = lower value 0.999 | locus YGL167C, strain pmr1, stronger effect = lower value 1.01 | locus YGL173C, strain kem1, stronger effect = lower value 1.02 | locus YGL227W, strain vid30, stronger effect = lower value 1.02 | locus YGL240W, strain doc1, stronger effect = lower value 1.02 | locus YGL248W, strain PDE1, stronger effect = lower value 1.01 | locus YGL253W, strain hxk2, stronger effect = lower value 1.02 | locus YGR078C, strain PAC10, stronger effect = lower value 1.02 and 1.01 | locus YGR135W, strain pre9, stronger effect = lower value 1.03 | locus YGR229C, strain SMI1, stronger effect = lower value 0.999 | locus YGR252W, strain gcn5, stronger effect = lower value 1.01 | locus YHR013C, strain ard1, stronger effect = lower value 1.04 | locus YHR027C, strain rpn1, stronger effect = lower value 1.01 | locus YHR030C, strain SLT2, stronger effect = lower value 1 and 0.996 | locus YHR079C, strain IRE1 (second series), stronger effect = lower value 1.02 | locus YHR079C, strain IRE1, stronger effect = lower value 1.01 | locus YHR094C, strain hxt1, stronger effect = lower value 1.02 | locus YHR129C, strain ARP1, stronger effect = lower value 1.01 | locus YHR142W, strain chs7, stronger effect = lower value 1.01 | locus YHR200W, strain rpn10, stronger effect = lower value 1.01 | locus YIL066C, strain RNR3, stronger effect = lower value 1.01 | locus YIL073C, strain SPO22, stronger effect = lower value 1.1 | locus YIL125W, strain kgd1, stronger effect = lower value 1.02 | locus YIR030C, strain dcg1, stronger effect = lower value 1.03 | locus YJL092W, strain hpr5, stronger effect = lower value 1.02 | locus YJL095W, strain BCK1 (second series), stronger effect = lower value 1.02 | locus YJL095W, strain BCK1, stronger effect = lower value 1.04 and 1 | locus YJL115W, strain asf1, stronger effect = lower value 1.01 | locus YJL129C, strain trk1, stronger effect = lower value 1.04 | locus YJL134W, strain LCB3, stronger effect = lower value 1.01 | locus YJL154C, strain vps35, stronger effect = lower value 1.03 | locus YJL164C, strain tpk1, stronger effect = lower value 1.01 | locus YJL166W, strain qcr8, stronger effect = lower value 1.01 | locus YJL168C, strain set2, stronger effect = lower value 1.02 | locus YJL187C, strain SWE1 (second series), stronger effect = lower value 1.02 | locus YJL187C, strain SWE1, stronger effect = lower value 1.01 | locus YJR043C, strain POL32, stronger effect = lower value 1.01 | locus YJR066W, strain TOR1, stronger effect = lower value 0.923
